{"source": "PubChem BioAssay AID504834", "about": "(National Center for Advancing Translational Sciences (NCATS), 2011)", "note": "The campaign covered roughly 320,000 compounds. About 22,000 (6.9%) were called active. About 27% were inconclusive and are not listed. Calls come from the whole dose curve; as a rule, active = well fitted inhibition curve with a large enough effect; inconclusive = small, poorly fitted or top-dose-only effect, or another doubt; inactive = no such curve, though single readings can be large or run the other way. The entries come from a sample that favours actives as a whole. A call without a number means that no potency is given here. Potency is the fitted concentration of half-maximal effect.", "data": [{"test": "Primary qHTS for delayed death inhibitors of the malarial parasite plastid, 96 hour incubation", "settings": "P. falciparum luciferase reporter growth; series mostly up to 28.7 µM", "procedure,_shortened": "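Readout is luminescence from an integrated firefly luciferase in P. falciparum. Red cells, 2% hematocrit and 0.05% parasitemia final, were cultured with compound through two parasite generations (96 hours) at 37 C, 5% CO2.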", "values": [{"smiles": "Brc1ccccc1C1Nc2cccc3cccc(c23)N1", "Potency": "inactive"}, {"smiles": "Nc1nnnn1/N=C/c1cc([N+](=O)[O-])ccc1O", "Potency": "inactive"}, {"smiles": "COc1ccc(C2=NS(=O)(=O)N(C)C(C(=O)N3CCCCC3)=C2)cc1", "Potency": "inactive"}, {"smiles": "COc1ccc(CNC(=O)COC(=O)c2ccc(C)c(S(=O)(=O)N3CCOCC3)c2)cc1OC", "Potency": "inactive"}, {"smiles": "COc1ccc(CCNS(=O)(=O)c2cccc3cccnc23)cc1OC", "Potency": "inactive"}, {"smiles": "COc1cccc(CNC(=O)C2CCCN(c3ncnc4c3nc3n4CCCCC3)C2)c1", "note": "(stereo not given)", "Potency": "inactive"}, {"smiles": "CNc1ccc([N+](=O)[O-])cc1C(=O)O", "Potency": "inactive"}, {"smiles": "COc1ccc(C/C(C)=N/NC(=O)c2ccncc2)cc1", "Potency": "inactive"}, {"smiles": "NS(=O)(=O)c1ccc2nc(NC(=O)CS(=O)(=O)c3ccc(F)cc3)sc2c1", "Potency": "inactive"}, {"smiles": "CCN(C(=O)COC(=O)CCOc1cccc(C)c1)c1c(N)n(Cc2ccccc2)c(=O)[nH]c1=O", "Potency": "inactive"}, {"smiles": "Cc1cc(-c2n[nH]c(=S)n2/N=C/C(Br)=C/c2ccccc2)n[nH]1", "Potency": "inactive"}, {"smiles": "CCCN1C2CCCC1CC(NC(=O)c1cccc(OC)c1)C2", "note": "(stereo not given)", "Potency": "inactive"}, {"smiles": "Cc1cccc(Cn2c(SCCO)nc3c2c(=O)n(C)c(=O)n3C)c1", "Potency": "inactive"}, {"smiles": "CCOc1ccc(NC(=O)CCS(=O)(=O)c2ccc3c(c2)CCCN3C(=O)CC)cc1", "Potency": "9.28 µM (active)"}, {"smiles": "CC(=O)c1cccc(NC(=S)N2CCCC2)c1", "Potency": "inactive"}, {"smiles": "Cc1cc(-c2ccc(S(=O)(=O)N3CCN(c4cccc(C(F)(F)F)c4)CC3)s2)on1", "Potency": "13.1 µM (active)"}, {"smiles": "CC1(c2ccc(Cl)cc2Cl)NC(=O)N(CC(=O)Nc2cccnc2Cl)C1=O", "note": "(stereo not given)", "Potency": "inactive"}, {"smiles": "O=C(Nc1nc2ccc([N+](=O)[O-])cc2s1)c1ccc(S(=O)(=O)N2CCCc3ccccc32)cc1", "Potency": "inactive"}, {"smiles": "O=C(O)c1ccc(Cn2c(=S)[nH]c3cc(Cl)ccc3c2=O)cc1", "Potency": "inactive"}, {"smiles": "Cc1ccc(OCCCCN2CCCCC2)c(Br)c1", "Potency": "inactive"}, {"smiles": "O=C(COC(=O)/C=C/c1cccs1)NC1CCCCC1", "Potency": "inactive"}, {"smiles": "O=[N+]([O-])c1cc(S(=O)(=O)CCCN2CCOCC2)ccc1F", "Potency": "10.4 µM (active)"}, {"smiles": "COc1ccc(Cc2nnc(SCC(=O)Nc3ccc(C)c(C)c3)o2)cc1OC", "Potency": "inactive"}, {"smiles": "Cc1ccc(S(=O)(=O)N(CC(=O)NCCSC2CCCCC2)c2ccccc2F)cc1", "Potency": "1.65 µM (active)"}, {"smiles": "O=C(NCc1ccc2c(c1)OCO2)c1ccc(Cl)s1", "Potency": "inactive"}, {"smiles": "CCCCOC(=O)Nc1sc2nc(C)cc(C)c2c1-n1cccc1", "Potency": "inactive"}, {"smiles": "CC(=O)c1ccc(S(=O)(=O)N2CCC(Oc3ccc(-n4cnnn4)cc3)CC2)cc1", "Potency": "inactive"}, {"smiles": "CC(Cc1ccccc1)NCCC(c1ccccc1)c1ccccc1", "note": "(stereo not given)", "Potency": "14.7 µM (active)"}, {"smiles": "CSc1nc2ccccc2c(=O)n1Cc1ccc(F)cc1", "Potency": "inactive"}, {"smiles": "O=C(c1ccc2c(c1)OCO2)N1CCN(C(=O)c2ccco2)CC1", "Potency": "inactive"}]}]}
